Entries with a potency or affinity are not part of this list. Active and inactive are the calls of the source. The rule behind the calls is not given here.
Experiment: cell-based, strain KU V3526, counter-screen (AID 602242)

Structure (SMILES) | outcome
O=c1c2cc([N+](=O)[O-])ccc2nc(CN2CCN(c3ccccc3)CC2)n1-c1ccccc1F | inactive
O=C(Oc1ccc2ccccc2c1Br)N1CCCCCC1 | inactive

— PubChem BioAssay AID602242 (Southern Research Specialized Biocontainment Screening …, 2012)
